For experiment [1], the system named is DFO2036. Put plainly: qHTS profiling for inhibitors of Plasmodium falciparum proliferation (AID 504749). Also: potency is read from the fitted curve at half-maximal effect; nearly all actives have a fitted effect of over 60% in size. The note with it: P. falciparum in erythrocytes, SYBR Green DNA, 72 h; series mostly up to 28.7 µM. In a few lines:
(§1)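 Infected RBCs, 0.3% parasitemia/2.5% Hct final; cpd 72 h, 37 C, 5% CO2; lysis buffer with saponin/triton/SYBR Green I, o/n RT dark; FI 485/535; norm. to artemisinin (0.29 uM) and DMSO.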

In experiment [2] the test system is DIV30. The description is as above. The note with it: P. falciparum in erythrocytes, SYBR Green DNA, 72 h; series mostly up to 28.7 µM. In a few lines:
as §1

The test system of experiment [3] is ECU. The description is as above. To be noted: P. falciparum in erythrocytes, SYBR Green DNA, 72 h; series mostly up to 28.7 µM. The method, boiled down: as §1
The test system of experiment [4] is HB3. The experiment is described as above. The note with it: P. falciparum in erythrocytes, SYBR Green DNA, 72 h; series mostly up to 28.7 µM. In a few lines: as §1
The subject of experiment [5] is JCK. The experiment is described as above. To be noted: P. falciparum in erythrocytes, SYBR Green DNA, 72 h; series mostly up to 28.7 µM. The method, boiled down:
as §1

The subject of experiment [6] is N140. Described as above. To be noted: P. falciparum in erythrocytes, SYBR Green DNA, 72 h; series mostly up to 28.7 µM. The method, boiled down:
as §1

Experiment [7] has as its system P94_40. The description is as above. To be noted: P. falciparum in erythrocytes, SYBR Green DNA, 72 h; series mostly up to 28.7 µM. The method, boiled down:
as §1

Experiment [8] relates to PAD. The experiment is described as above. To be noted: P. falciparum in erythrocytes, SYBR Green DNA, 72 h; series mostly up to 28.7 µM. The method, boiled down: as §1
The test system of experiment [9] is PC15. Described as above. The note with it: P. falciparum in erythrocytes, SYBR Green DNA, 72 h; series mostly up to 28.7 µM. In a few lines: as §1
The subject of experiment [10] is PC26. The experiment is described as above. To be noted: P. falciparum in erythrocytes, SYBR Green DNA, 72 h; series mostly up to 28.7 µM. In a few lines: as §1
For experiment [11], the system named is PC49. Described as above. To be noted: P. falciparum in erythrocytes, SYBR Green DNA, 72 h; series mostly up to 28.7 µM. The method, boiled down: as §1
Experiment [12] relates to TAB109. The experiment is described as above. The note with it: P. falciparum in erythrocytes, SYBR Green DNA, 72 h; series mostly up to 28.7 µM. In a few lines: as §1
The test system of experiment [13] is TAB113. The description is as above. To be noted: P. falciparum in erythrocytes, SYBR Green DNA, 72 h; series mostly up to 28.7 µM. The method, boiled down:
as §1

In experiment [14] the test system is Zika virus NS2B-NS3 protease (unlinked complex). Put plainly: Confirmatory screen GU AMC qHTS for Zika virus inhibitors (AID 1347153).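 Also: enzyme at 25 nM with substrate at 10 µM below its Km of 18.3 µM; potency is read from the fitted curve at half-maximal effect; nearly all actives have a fitted effect of over 70% in size.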 In a few lines: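 Fluorescence change (ex 340/em 450 nm) over 15 min, ~20% substrate conversion, normalized to no-inhibitor and no-enzyme controls, then Hill-fitted. Unlinked protease at 25 nM; AMC peptide 10 µM.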
The nature of experiment [15]: Confirmatory screen GU Rhodamine qHTS for Zika virus inhibitors qHTS (AID 1347157). Also: potency is read from the fitted curve at half-maximal effect; nearly all actives have a fitted effect of over 70% in size. In a few lines:
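A qHTS format was used, with compound concentrations ranging up to 114 microM. Each compound was preincubated with 25 nM NS2B-NS3 protease, and the substrate was then added at 1.5 microM. Curves were fitted with a 4-parameter Hill model.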

The nature of experiment [16]: Confirmatory screen NINDS Rhodamine qHTS for Zika virus inhibitors (AID 1347161). Also: potency is read from the fitted curve at half-maximal effect; nearly all actives have a fitted effect of over 60% in size. The method, boiled down: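 Aprotinin served as in-plate control. Conditions: 25 nM linked NS2B-NS3, pH 8.0 Tris buffer, titrated compounds, 15 min preincubation and 15 min reaction with 1.5 microM Rhod110 substrate at room temperature.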
The target of experiment [17] is Calcium and integrin-binding protein 1 (Homo sapiens) (UniProt Q99828). Put plainly: Confirmatory qHTS for Identification of Calcium Integrin Binding Protein 1 (CIB1) Competitor (AID 1508617). Also: nearly all actives have a fitted effect of over 65% in size. In a few lines: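 Confirmatory qHTS measures displacement of a FITC-alphaIIb peptide (100 nM) from CIB1-GST (1 uM) by fluorescence polarization. Calcium-containing HEPES buffer, pH 7.4; two 15 min room-temperature incubations.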
Calcium and integrin-binding protein 1 (Homo sapiens), sequence (Q99828 whole entry, looked up): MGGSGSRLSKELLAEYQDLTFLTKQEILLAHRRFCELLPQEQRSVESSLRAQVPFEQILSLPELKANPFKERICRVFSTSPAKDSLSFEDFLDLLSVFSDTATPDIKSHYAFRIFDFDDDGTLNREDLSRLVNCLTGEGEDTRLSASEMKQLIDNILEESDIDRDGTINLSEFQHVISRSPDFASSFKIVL

Experiment [18] is described as follows: Validation of Assay for Modulators of Lamin A Splicing (AID 1459; active = well fitted curve in the direction sought with a large enough effect in the signal ratio; the % refers to the signal ratio;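 also: cells exposed to compound for two days before reading; ratio rise marks activators and ratio drop marks inhibitors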). The method, boiled down:
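Splicing correction read as GFP (500-530 nm) over DsRed2 (575-640 nm) object intensity after 48 h compound exposure of reporter HeLa S3 clones (600 cells/well, 2% FBS medium); ancitabine and cycloheximide titrations, 0.5% DMSO as vehicle.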

Experiment [19] has as its target DNA repair nuclease/redox regulator APEX1 (Homo sapiens) (UniProt P27695). Put plainly: qHTS Validation Assay for Inhibitors of the Human Apurinic/apyrimidinic Endonuclease 1 (APE1) (AID 1705;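 also: TAMRA fluorescence gain over two minutes as APE1 cuts a quenched THF abasic duplex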). In a few lines: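 Activity read as rising fluorescence (598 nm emission, 525 nm excitation) from incision of a TAMRA/BHQ-2 duplex carrying a THF abasic site (50 nM). Compound and enzyme sat 15 min at RT before substrate start; signal change between first and third 60-s reads.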

Experiment [20] can be described thus: Counterscreen for APE1 Inhibitors: Fluorescent Dye Displacement Validation Assay (AID 1707). The method, boiled down: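 Assay buffer: Tris-HCl pH7.5 with 50mM NaCl, 2 mM MgCl2, 0.01% Tween-20. Dye 250 nM, duplex 50 nM final. Readout: decrease in ThO endpoint fluorescence, 480 nm excitation, 540 nm emission.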

Records with an inconclusive call do not appear. Active and inactive are the calls of the source. Unless noted, calls follow the shape of the dose curve; as a rule, active = well fitted curve in the direction sought with a large enough effect; inconclusive = small, poorly fitted or top-dose-only effect, or another doubt; inactive = no such curve, though single readings can be large; an effect the other way counts as inactive or inconclusive.

DNA repair nuclease/redox regulator APEX1 (Homo sapiens), sequence (P27695 whole entry, looked up): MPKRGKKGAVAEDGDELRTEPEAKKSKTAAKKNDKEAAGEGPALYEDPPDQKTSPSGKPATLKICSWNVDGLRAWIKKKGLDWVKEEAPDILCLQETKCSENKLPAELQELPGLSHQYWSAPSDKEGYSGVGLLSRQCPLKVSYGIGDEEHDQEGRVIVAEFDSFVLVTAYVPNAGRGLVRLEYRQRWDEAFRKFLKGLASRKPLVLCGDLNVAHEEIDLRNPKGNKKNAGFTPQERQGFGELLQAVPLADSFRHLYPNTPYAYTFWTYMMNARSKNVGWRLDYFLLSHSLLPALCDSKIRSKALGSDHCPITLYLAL

As to `O=C(CC1NCCC[C@H]1O)Cn1cnc2cc(Br)c(Cl)cc2c1=O` (stereo not given in full), the Potency in [1] was 2820 nM (active); in experiment [2] it was 3380 nM (active); in experiment [3], 5010 nM (active); in experiment [4], 2000 nM (active); in experiment [5], 2820 nM (active); in [6], 3160 nM (active). The Potency was 1410 nM (active) in experiment [7]; 2240 nM (active) in [8]; 891 nM (active) in experiment [9]; 3790 nM (active) in experiment [10]; 1780 nM (active) in [11]; 794 nM (active) in [12]. Also, the Potency in experiment [13] is 2240 nM (active).

For `O=C(O)c1ccc(O)c2ncc(N3CCCN(CCc4cccc5ccccc45)CC3)cc12`, the Potency is 49400 nM (active) in [14], 13900 nM (active) in [15] and 13900 nM (active) in [16].

As for `CN(C)CCCCCCNC(=O)c1cccc(-c2cc(O)c3ncccc3c2)c1`, in experiment [17], the result was inactive.

Regarding `CC(C)=CCC/C(C)=C/CC/C(C)=C/CSc1ccccc1C(=O)O`, the outcome in [18] was inactive. In addition, the Potency entry in experiment [19] and in experiment [20] was “inactive” in each case.
